Among the data in ChEMBL document CHEMBL4513216, “Probing the Open Global Health Chemical Diversity Library for Multistage-Active Starting Points for Next-Generation Antimalarials” (ACS Infect Dis, 2020) are INHIBITION values, retold here.

SMILES strings stand for the structures. Hit rate of the full screen: of about 69,000 compounds, about 8,600 (12%) showed an effect of 50% or more. The list comes from a sample in which strong results are over-represented; it also holds similar structures and randomly drawn compounds.

The test system of the test is Plasmodium berghei. Description: Screen against P. berghei liver stage (PbLuc), transformed with Luciferase, at 10uM. The test is classed as functional, HepG2. The following applies: tested at 10 uM.
Take `O=C(O)c1nnn(-c2ccc(Cl)c(C(F)(F)F)c2)c1-c1ccncc1`: the INHIBITION is -5.59%.
With `c1cnn(CC2CCCN2Cc2cn3ccsc3n2)c1` (configuration not stated), the INHIBITION came to 28%.
In the case of `Cc1nc(C2CCCN2C(=O)CCc2ccc(F)cc2)ncc1C(N)=O` (configuration not stated), the INHIBITION is reported as 43.6%.
Turning to `COc1c(C2CCCN2CC(=O)N(C)Cc2ccco2)c(C)nn1C` (configuration not stated), the INHIBITION is recorded as 89.4%.
In the case of `Cc1cc(NC(=O)CCN2CCCCC2Cn2cncn2)no1` (configuration not stated), the INHIBITION is listed as 16.9%.
`COc1cccc(SCC(=O)N2CCC(N3CCCC(O)C3)CC2)c1` (configuration not stated): the INHIBITION turned out to be 64.9%.
In the case of `O=C(NCC(O)c1cccc(F)c1)c1cccnc1O` (configuration not stated), the INHIBITION is recorded as 50.1%.
Regarding `Cn1ccc(C(=O)NCc2ccc(Cn3ccnc3)cc2)cc1=O`, the INHIBITION is given as -7.17%.
Turning to `CC(NC(=O)c1cccs1)C(=O)NS(=O)(=O)c1cccc(C#N)c1` (configuration not stated), the INHIBITION came out at 49.9%.
In the case of `Cc1cc(C(=O)NCC2(C(N)=O)CCOCC2)nn1C(C)(C)C`, the INHIBITION is recorded as 0.705%.
With `COCCNC(=O)c1ccnn1-c1ccc2ccccn12`, the INHIBITION was found to be 39.3%.
Turning to `CCOc1ccc(CN2CCc3nc4ccsc4c(=O)n3CC2)cc1`, the INHIBITION stood at 28%.
Turning to `CN(Cc1ccco1)C1CCC12CCN(C(=O)C1CCOCC1)CC2` (configuration not stated), the INHIBITION is listed as 43.2%.
For `Cc1nc(N)cc(C2CN(C(=O)c3cscn3)CCO2)n1` (configuration not stated), the INHIBITION was 35%.
As to `CCc1nnc2n1CCN(C(=O)CCc1ccc3c(c1)OCO3)C2`, the INHIBITION was found to be 37.4%.
As for `CC(C)(C)CN1Cc2cc3c(cc2NCCC1=O)OCO3`, the figure is 52.5%; as for `OC1CN(Cc2ccccc2)CCN(c2ccncc2)C1` (configuration not stated), 57.6%; as for `CC(C)[C@H]1CN(Cc2ccccn2)C[C@@H]1NC(=O)CCS(C)(=O)=O`, 28.2%.
As for `CCc1c(C)n(CC(C)=O)c2nc3ccccc3n2c1=O`, the figure is 4.66%; as for `O=C(c1ccc(F)cc1)N1CCN2C[C@H](Oc3cccnc3)C[C@H]2C1`, 44.2%.
On to `COC1COC2(CCN(Cc3ccccc3Cl)CC2)C1` (configuration not stated), for which the INHIBITION amounted to -40.3%.
`Cc1cnc(CCNC(=O)C2CN(C(=O)Cc3ccc(F)cc3)C2)s1`: the INHIBITION worked out at -3.15%.
As for `Cc1cc2ccccc2n1CCC(=O)NCCS(C)(=O)=O`, the figure is 0.426%; as for `COc1ccc(-c2nc(CN3CCc4cncnc4C3)no2)cc1`, 5.72%; as for `Cc1c(NCc2cccc(C#N)c2)cccc1S(=O)(=O)NC1CC1`, 67.5%.
As to `COc1cc(N2C[C@H]3CCC[C@@H](CN4CCOCC4)[C@H]3C2)ncn1`, the INHIBITION is reported as 73%.
Take `CS(=O)(=O)Cc1ccc(C(=O)NCc2ccc(Cl)cc2Cl)cc1`: the INHIBITION was 29.4%.
For the molecule `O=C(CN1CC(n2cccn2)C1)NCCCN1CCCC1=O`, the INHIBITION is 28.8%.
As for `CC(=O)N1[C@H](CN(C)C)C[C@@H]2CN(C(=O)Cc3cccs3)CC[C@@H]21`, the figure is -61.5%; as for `COc1ccc(C)cc1CN(C)CC(=O)NC1(C)CCS(=O)(=O)C1` (configuration not stated), 29.7%.
Regarding `OC1(CN2CCCCC2)CCN(c2cc(C(F)(F)F)ccn2)C1` (configuration not stated), the INHIBITION is listed as 33.9%.
As for `COc1ccc(CN2Cc3nnn(C)c3C(COCCN(C)C)C2)cc1` (configuration not stated), the INHIBITION was found to be 16.4%.
For `CC(C)NC(=O)CC1CC2(CCN(CC3CC3)CC2)Oc2ccccc21` (configuration not stated), the INHIBITION is -2.35%.
For the molecule `Cc1cnc(N2CCN(C)CC2)nc1-c1ccnn1C`, the INHIBITION was 16.3%.
As to `CCOC1CC2(CCN(C(=O)Cc3ccccn3)CC2)C1`, the INHIBITION stood at 31.2%.
For `CCc1noc(C(C)N(C)CC(=O)Nc2ccc(C)cc2)n1` (configuration not stated), the INHIBITION was found to be 27.6%.
Turning to `NC(=O)CCCNC(=O)Cc1csc(Cc2ccccn2)n1`, the INHIBITION is reported as 46.6%.
As for `CCCN(CCc1ccccn1)C(=O)Cn1cnnn1`, the INHIBITION is -17.8%.
For `CN(C)C(=O)N1CCC2(CC1)C(=O)N(CC1CCOC1)c1ccccc12` (configuration not stated), the INHIBITION came to 7.5%.
`Cc1cnc(N2CCC3(CCCCN3C)C2)nc1` (configuration not stated): the INHIBITION was determined as -38.1%.
`Cc1nc(NC(=O)OC(C)(C)C)sc1C(N)=O`: the INHIBITION was -0.514%.
With `CCCC(=O)Nc1ccc(CC(=O)N(C)CCc2cn[nH]c2)cc1`, the INHIBITION amounted to 17.3%.
Take `CN1CCN(Cc2cnc3n2CCN(Cc2cccs2)C3)CC1`: the INHIBITION turned out to be 30.7%.
For `O=C(CCNC(=O)C1CCCC1)NCc1ccccc1Cn1ccnc1`, the INHIBITION is recorded as 7.27%.
Take `CCn1c(SCC(N)=O)nnc1C(C)NC(=O)c1ccc(Cl)cc1` (configuration not stated): the INHIBITION is recorded as 31.6%.
`CCS(=O)(=O)CCN1CCN(C2CCC(C(C)C)CC2)CC1` (configuration not stated): the INHIBITION is 13.8%.
Consider `Cc1nnc(NC(=O)CN2CCCC(c3ccn[nH]3)C2)s1` (configuration not stated), for which the INHIBITION is 47.1%.
Turning to `CCCn1c(C)c(CC(=O)NCC(N)=O)c2c1CC(C)(C)CC2=O`, the INHIBITION worked out at -13.3%.
On to `CCC(CC)NC(=O)c1cccnc1N1CCCC1c1ccccn1` (configuration not stated), for which the INHIBITION is given as 25.3%.
`Cc1ncc(C(=O)N2CCCC(Cc3nccs3)C2)cn1` (configuration not stated): the INHIBITION is listed as 29.3%.
As to `c1ccc(Cc2cccc(C3CCCN3C3CCOCC3)n2)cc1` (configuration not stated), the INHIBITION is on record as 32.921%.
In the case of `Cc1ccc(CN(CCCn2ccnc2)Cc2c[nH]cn2)s1`, the INHIBITION came out at 41.5%.
In the case of `Cc1ccc(N(C)[C@@H]2CC[C@@H]3CN(C(=O)Cc4cccs4)C[C@@H]32)nn1`, the INHIBITION is recorded as -3.02%.
The same measure for `O=C(NCc1ccc(F)cc1)NCC1(N2CCOCC2)CCSC1` (configuration not stated): 40.5%; for `Cn1ncc2c(NC3CCC3)nc(-c3ccncc3)nc21`: 33.7%; for `Cc1nn(C)c2cn(CC(=O)N3CCN(c4ccccn4)CC3)nc12`: 30%.
The same measure for `Cc1cc(N(C)C)nc(C2CCNC2)n1` (configuration not stated): 35%; for `CCOc1ccc(Cl)c(C(=O)N2CCN(c3cnccn3)CC2)n1`: 52.7%; for `c1csc(-c2nc(CN3CCCC3Cn3cccn3)co2)c1` (configuration not stated): 17.5%.
As for `CCOc1ccccc1C(=O)NCCC(O)c1ccoc1` (configuration not stated), the figure is 85.5%.
Consider `NCc1cnn(-c2ccccc2C(=O)NCCc2ccccn2)c1`, for which the INHIBITION came to 24.4%.
`OC(CN1CCN(Cc2cccc(F)c2)CC1)C1CC1` (configuration not stated): the INHIBITION stood at -16.5%.
The same measure for `CC(C)(C)c1ncc(CNc2ccccc2SCCC(N)=O)s1`: 83.4%; for `COc1ccc(CNCC(C)Oc2ccccn2)cc1Cl` (configuration not stated): 17%.
For `COc1ccccc1C1CCN(C(=O)CN2C(=O)OC(C)(C)C2=O)CC1`, the INHIBITION was -140%.
Turning to `CN(c1nc(Cn2cnccc2=O)cs1)C1CC1`, the INHIBITION is 55.5%.
As for `COCCN1CCC(NC(=O)C(C)C)CC1`, the figure is -34.4%.
As for `CC1CCN(C(=O)[C@H]2C[C@@H]3CCN(CC4CCOCC4)C[C@@H]3O2)CC1`, the INHIBITION stood at 24.9%.
The same measure for `Cc1cc(N2CCCN(C(=O)Cc3csc(C)n3)CC2)ccn1`: -13.2%.
Turning to `COc1ncccc1NC(=O)N1CCCC(CNC(=O)OC(C)(C)C)C1` (configuration not stated), the INHIBITION is recorded as 57.7%.
For the molecule `COC(=O)CN(C)Cc1cc(Br)cs1`, the INHIBITION is on record as 53.2%.
Take `Cc1ccc(OCCN2CCN(Cc3cnn(CCO)c3)CC2)cc1`: the INHIBITION turned out to be 22.25%.
With `O=C(O)[C@]12CCCN(Cc3ccsc3)C[C@H]1CN(c1ccccn1)C2`, the INHIBITION was 1.48%.
Regarding `CN1CCOCC2(CCCN(C(=O)c3ccc(-n4cccc4)cc3)C2)C1` (configuration not stated), the INHIBITION amounted to 50.9%.
For `CS(=O)(=O)c1ccc(CNC2CCCN(c3cccnn3)C2)cc1` (configuration not stated), the INHIBITION was determined as 39.5%.
As to `COc1cc(C)c(S(=O)(=O)NCc2cccnc2N(C)C)c(C)c1`, the INHIBITION amounted to 61.7%.
For `c1cc(-c2ccc3c(c2)C2(CC3)CCN(c3nncs3)CC2)ccn1`, the INHIBITION was 15.4%.
As to `COc1cc(C(=O)NCC2(N(C)C)CCN(C)CC2)c2ccccc2n1`, the INHIBITION is on record as 68.4%.
Consider `CC(C)N1CCC(Nc2ccn(C)n2)C1=O` (configuration not stated), for which the INHIBITION came to 23.1%.
As for `Nc1ccnc(N2C[C@H](O)[C@@H](N3CCN(c4ccccn4)CC3)C2)n1`, the INHIBITION worked out at 37.2%.
With `Cc1nc(C)c(C(=O)NCCNc2ncccn2)s1`, the INHIBITION is recorded as 38.8%.
Take `O=C(C1CCOCC1)N1C[C@H]2CCC[C@@]2(COc2cccnc2)C1`: the INHIBITION is recorded as 23.6%.
The same measure for `COc1ccc2c(c1)CC(C1CCOCC1)N(C(=O)c1ccn(C)n1)C2` (configuration not stated): 2.45%.
On to `O=c1cc(CN2CCCC2)nc2n1CCCN(Cc1ccco1)C2`, for which the INHIBITION amounted to 0.804%.
In the case of `O=S(=O)(c1cccs1)N1CC[C@H](O)[C@@H]1Cc1ccncc1`, the INHIBITION is listed as 28.4%.
Turning to `Nc1nc2c(c(NCc3nc(-c4ccncc4)n[nH]3)n1)CCCC2`, the INHIBITION was -97.2%.
As for `CCc1nc2c(c(NC3CCC3)n1)CCN(C(=O)CO)CC2`, the figure is 53.2%; as for `CC(C)CN1CCN(C(=O)CCn2cccn2)CC1`, 2.4%.
For the molecule `O=C(c1cnccn1)N1CCCC2(CCN(Cc3ccsc3)CC2)C1`, the INHIBITION worked out at -67.6%.
The same measure for `CC(C)NC(=O)c1cc2c(s1)CCN2C(=O)CN(C)C`: 8.67%.
Consider `Cc1nc(CN2CC3(CCN(c4nccs4)C3)CC2=O)cs1` (configuration not stated), for which the INHIBITION is -3.52%.
As to `Cc1cc(-c2ccccc2C(=O)O)nc(C2CCCCN2C)n1` (configuration not stated), the INHIBITION was 59%.
For the molecule `CCc1noc(CN(C)Cc2cc3ccc(Cl)cc3[nH]c2=O)n1`, the INHIBITION is listed as -4.37%.
`CNc1nc(CNC(=O)Nc2cccc(COCCOC(C)C)c2)cs1`: the INHIBITION is 52.4%.
`Fc1cccc(-c2nc(CN3CCCC3Cn3cccn3)co2)c1` (configuration not stated): the INHIBITION stood at -14.6%.
In the case of `CCS(=O)(=O)N1CCC(n2nc(-c3cc(C)oc3C)ccc2=O)CC1`, the INHIBITION was 21.1%.
Take `CCOc1cccc(C(=O)Nc2ccncc2)c1`: the INHIBITION turned out to be 50.3%.
As to `CN(Cc1cccc(-n2cccn2)c1)C(=O)c1ccnc(N)c1`, the INHIBITION is 21.2%.
For `CN1CCN(Cc2cn3c(n2)CN(Cc2ccc(F)cc2)CC3)CC1`, the INHIBITION was -17.7%.
With `O=C(CN1CCS(=O)(=O)CC1)NC1CCCc2ccccc21` (configuration not stated), the INHIBITION is reported as -17.2%.
Regarding `NC(=O)CN1CCC2(CC1)C[C@@H](O)[C@H](c1ccccc1)NC2=O`, the INHIBITION is recorded as 53.2%.
With `CCS(=O)(=O)N1C[C@H]2CN(Cc3cccc(F)c3)C(=O)[C@H]2C1`, the INHIBITION is on record as 3.58%.
For the molecule `Cn1ccnc1CN1CCC2(CC1)CN(c1cncnc1)C(=O)CO2`, the INHIBITION was 57.9%.
As for `O=C(Cc1cccnc1)NCCS(=O)(=O)c1ccccc1F`, the INHIBITION was 33.7%.
As for `Cc1cccc(N2CCN(Cc3nc(CC4CC4)no3)CC2)n1`, the figure is 32.7%; as for `CC(C)Cc1ncc2c(n1)CN(C(=O)Cn1c(=O)oc3ccccc31)C2`, 54.5%.
As to `COCCCN(Cc1ccncc1)C(=O)CSc1ccc(F)cc1`, the INHIBITION is 25.8%.
